The full list was thinned out, with hits kept by preference.
mcGAS RapidFire – inhibitors of mouse cGAS. Q8C6L5. recombinant mouse cGAS, cGAMP by RapidFire MS. inhibition, % at 12.5 µM. hit rate 0.18% among 130,000. AID 1259397;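 active = inhibition of cGAS enzyme activity at or above 60%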;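 also: enzyme stimulated by 45 bp dsDNA with ATP and GTP substrates; cGAMP share of summed cGAMP plus half ATP and half GTP signals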
Target sequence (Q8C6L5 whole entry, looked up): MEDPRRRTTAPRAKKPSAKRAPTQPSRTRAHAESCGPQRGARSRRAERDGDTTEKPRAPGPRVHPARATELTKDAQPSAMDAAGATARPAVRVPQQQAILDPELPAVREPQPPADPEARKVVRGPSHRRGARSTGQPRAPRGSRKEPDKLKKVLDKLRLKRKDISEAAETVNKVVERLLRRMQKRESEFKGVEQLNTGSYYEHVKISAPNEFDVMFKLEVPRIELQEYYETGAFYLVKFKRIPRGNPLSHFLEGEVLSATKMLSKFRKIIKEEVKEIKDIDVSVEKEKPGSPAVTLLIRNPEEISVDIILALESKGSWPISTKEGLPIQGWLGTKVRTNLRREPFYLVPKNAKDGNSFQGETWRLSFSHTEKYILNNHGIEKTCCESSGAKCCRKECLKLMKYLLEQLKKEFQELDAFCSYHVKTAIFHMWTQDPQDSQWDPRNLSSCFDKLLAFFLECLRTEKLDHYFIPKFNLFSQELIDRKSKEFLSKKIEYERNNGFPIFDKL
Hits are given with their value; – = inactive; ! = repeats disagree.

SMILES	mcGAS RapidFire
CSc1ccc(C2NC(C(=O)O)CS2)cc1 (stereo not drawn)	–
Oc1oc(-c2cccc3ccccc23)nc1C=Nc1cccc(F)c1	–
Cc1ccccc1CC1(CO)CCCN(C(=O)c2ccccc2N(C)C)C1 (stereo not drawn)	90.6
O=C(Nc1ccc2sccc2c1)c1coc2ccccc2c1=O	–
O=C(CSC1=NCCS1)NC1CCCCC1	–
CCCCNC(=O)CSc1nnc(NCc2ccc(OC)cc2)s1	–
CCN(CC)S(=O)(=O)c1ccc(/C=C/C(=O)N=c2sccn2C)cc1	–
Cc1ccc2c(c1)c(CNC(=O)c1ccccc1C1CCNC1)nn2C (stereo not drawn)	–
O=C(Cc1ccccc1O)N(CC1CC1)CC1CC1	–
Nc1c(-c2ccccc2)cnn1-c1ccc([N+](=O)[O-])cc1	–
Cc1ccccc1S(=O)(=O)NC(=O)C1(C)CCN1C(=O)c1c(C)noc1C (stereo not drawn)	–
O=C(O)C1CSC(c2cc(Br)ccc2O)N1 (stereo not drawn)	–
S=c1[nH]nc(-c2ccccc2Cl)o1	–
CC(=O)Nc1ccc(NC(=O)C(C)Oc2ccc(F)cc2)cc1 (stereo not drawn)	–
CCOC(=O)c1nn(-c2ccccc2)c(=O)cc1N1CCN(C(=O)c2ccco2)CC1	–
O=C(CCc1ccc2c(c1)OCO2)NC1CC(=O)N(CC2CCCCC2)C1 (stereo not drawn)	–
O=C1C(=Cc2ccc(-c3ccccc3)cc2)CS(=O)(=O)c2ccc(F)cc21	–
O=C(Nc1ccccc1C(=O)NCCN1CCOCC1)c1csnn1	–
O=C(O)c1ccc(CN2CCc3cc(-n4cccn4)cnc32)cc1	–
CC(=O)N1CCC(N2CCN(c3ccncc3F)CC2)CC1	62.0
O=C(O)C12CCCC(Br)(CCC1)C2	–
S=c1[nH]nc2c3ccccc3ncn12	86.9
C=CCN=c1scc(-c2ccccc2F)n1N=Cc1cccc(O)c1O	–
CCNC(=O)C1(C)CCCN(CC(=O)c2ccc(Br)cc2)C1 (stereo not drawn)	–
CCOCCOC(=O)C1=C(C)N(CC)C(=O)NC1c1ccc([N+](=O)[O-])cc1 (stereo not drawn)	98.2
SMILES	mcGAS RapidFire
CC(=O)NC(CCS(C)(=O)=O)C(=O)Nc1ncn[nH]1 (stereo not drawn)	–
CCOC(=O)c1cc(Cl)nc(Cl)c1C	–
Oc1c(F)cccc1CN(Cc1ccsc1)Cc1ccco1	–
CCOC(=O)c1cc(C(=O)OCC)c2c(C)cc(C)cc(C)c1-2	87.9
C=CCNS(=O)(=O)c1ccc(Cl)c(C(F)(F)F)c1	–
Cc1ccc2c(c1)c(CNC(=O)C1CNCC(=O)N1)nn2C (stereo not drawn)	64
O=S(=O)(c1c(Cl)cccc1Cl)N(Cc1ccccc1F)C1CC1	–
COCCN(Cc1nc2scc(-c3cccc(OC)c3)c2c(=O)[nH]1)CC(O)COCc1ccco1 (stereo not drawn)	–
Cn1c(N)c(C(=O)CSc2nnc3c(n2)[nH]c2ccccc23)c(=O)n(C)c1=O	–
NC(Cc1ccc(C(F)(F)F)cc1)c1csc(Nc2ccccn2)n1 (stereo not drawn)	–
O=C(O)C12CC3CC(CC(C3)C1)C2	–
c1coc(CNc2ncnc3c2nc2n3CCCCC2)c1	–
Cc1cc(C)nc(C(C#N)C(=O)CCc2cscn2)n1 (stereo not drawn)	–
CC(C)C(NC(=O)c1ccccc1)C(=O)N(C)CCCC(=O)O (stereo not drawn)	–
Cc1ccc(C)c(-n2cc(CN3CCOCC3)c(-c3ccccc3)n2)c1	–
CCC(C)C(NC(=O)c1cccc(-c2ncon2)c1)C(N)=O (stereo not drawn)	–
COc1ccc(-c2cnc(C(O)c3ccccc3)[nH]2)cc1 (stereo not drawn)	–
O=S(=O)(c1ccccc1NC(C1CC1)C1CC1)C(F)(F)F	–
CC(c1cccs1)N(C)C(=O)COc1ccc(F)cc1 (stereo not drawn)	–
Cc1ccc(Cl)cc1N=Cc1nc(-c2ccc(Cl)cc2)oc1O	–
COc1ccc(-c2nc3ccc(Br)cc3c(=O)o2)cc1[N+](=O)[O-]	–
COc1cccc(-c2nc(C=Nc3cccc(Cl)c3C)c(O)o2)c1	–
CC1CN(C(=O)c2cc(-c3ccccc3)n[nH]2)CCO1 (stereo not drawn)	–
CN1Cc2ccccc2CC1Cn1cnc(-c2ccccc2)c1-c1ncc[nH]1 (stereo not drawn)	–
O=C(CN1CCOc2ccccc2C1)NCCS(=O)(=O)N1CCCC1	71
SMILES	mcGAS RapidFire
Cc1nn2cc(CNC(=O)CN3CCOc4ccccc4C3)nc2s1	–
O=C(Nc1nncs1)c1cnn(Cc2ccccc2Cl)c1	–
COc1cc(C=C2C(=O)N(C)C(=O)N(C)C2=O)ccc1O	–
Cc1nnc2sc(-c3ccccc3NC(=S)NC(=O)c3cc4ccccc4o3)nn12	71
O=C(C1CCC1)N1CCCC(N2CCN(c3ccccc3F)CC2)C1 (stereo not drawn)	–
CC(C)c1nc(NC(=O)CS(=O)(=O)C2CCCC2)n(C)n1	–
CC(C)C(=O)Nc1cc(C2CC2)nn1C1CCS(=O)(=O)C1 (stereo not drawn)	82.0
CCCNC(=O)C1(C)CCN(CCC(=O)c2ccc(Br)cc2)C1 (stereo not drawn)	64
N#Cc1ccc(/C=C2\CS(=O)(=O)c3c(F)cccc3C2=O)cc1	63.1
COC(=O)C1=C(C)NC(C)=C(C(=O)OCC(C)C)C1c1ccccc1[N+](=O)[O-] (stereo not drawn)	65.3!
CC(C)c1nc(NC(=O)c2[nH]ncc2Br)n(C)n1	94
CN(Cc1ncc[nH]1)Cc1cn[nH]c1C(=O)O	–
N#CC(=Cc1ccc(O)c(O)c1)c1nnc2n1CCCCC2	–
Cc1ccc(-c2cc(C(=O)Nc3cnn(C45CC6CC(CC(C6)C4)C5)c3)no2)cc1	–
CC(C)c1noc(C(C)N2CCN(Cc3nnc(C4CC4)o3)CC2)n1 (stereo not drawn)	–

Screening results from PubChem BioAssay.
